Common to all, as to assay: MAPPIT interaction score (arbitrary units); higher = stronger binary interaction signal, active = hit call of the paper
The target of one experiment is E(z). To be noted: pair source set: Lit-BM-16.
The target of the next experiment is Dysb. The conditions noted are these: pair source set: Lit-BM-16.
The next experiment has as its target E(spl)m4-BFM. The conditions noted are these: MAPPIT configuration: N-C; pair source set: RRS.
The next experiment concerns the target Dif. The conditions noted are these: pair source set: Lit-BM-16.
In a further experiment the target is Dpm3. To be noted: MAPPIT configuration: N-C; pair source set: screen_3.
A further experiment concerns the target Drat. The conditions noted are these: MAPPIT configuration: N-N; pair source set: RRS.
In the next experiment the target is Doa. To be noted: MAPPIT configuration: N-N; pair source set: Finley_Y2H.
The target of another experiment is DnaJ-1. To be noted: MAPPIT configuration: N-N; pair source set: Lit-BM-16.
A further experiment addresses Doc1. The conditions noted are these: MAPPIT configuration: N-C; pair source set: screen_3.
Another experiment concerns the target Dpit47. To be noted: pair source set: RRS.
In another experiment the target is Vps51. To be noted: MAPPIT configuration: N-N; pair source set: Curagen_high_conf.
Another experiment has as its target Dhod. The conditions noted are these: MAPPIT configuration: N-N; pair source set: Curagen_high_conf.
Another experiment concerns the target cindr. To be noted: MAPPIT configuration: N-N; pair source set: Lit-BM-16.
The target of another experiment is Dlc90F. The conditions noted are these: MAPPIT configuration: N-N; pair source set: Finley_Y2H.
In a further experiment the target is Mtap. To be noted: MAPPIT configuration: N-N; pair source set: screen_1.

Values without a mark were called inactive.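 How the source made its calls: active = MAPPIT score above the 99th percentile of random reference set scores in the same batch; inactive = at or below it.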
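Further: HEK293T cells with Epo stimulation, STAT-responsive firefly luciferase reporter, fold induction versus unstimulated cells divided by the larger fold induction of two negative controls lacking either bait or prey.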

B1: Pcl (protein)
chain: MMNNHFHLQHDHPPQNVAHPFMQQPSTAVPSAPPATYGYLAQPAGQQPQWMTTTYQILPPSVGPATVAKRYYATTGPQTTHPTHPSTIQITNSFAQQSTPPKQQAATSCSPFKANNIRIISTAPSVYSLNKPPQEAHSTYAPVQSYYLPSGGGQTAGQINLLAASGTGKQLQPPPLVPVTNSTSPPSTVVLDRINICINNHYTETPTSLSSSLTTAQQPSPIIPAIQHKAILPLIDSSTADSSSCSSSSVSSSSYSGTATTSAAVVIVDEPDSTTTTPQTPPTTPEAMSSPGKSSPSPPLLATQSLLKGVNSMKPSFKTVEAAPPTPPTPPSPPPPPPAPPVAAPSPAVTYALQEDVFIKCNDGRFYLGTIIDQTSDQYLIRFDDQSEQWCEPDKLRKLGGGSSITAGGGGASTTESTNTSPSGPMCVACKRSDIEDVVEICERCGRGYHRGCTVEIVTGSGIWSCKRCAKPMKMQQPVSHKITKPAGICRQLPYHADKLSWDEKHRVNEEQIYCYCGKPGKFDHNMLQCCKCRNWFHTQCMQNFKKKLLRGDMFFVFCCTVCNNGIEFVRRMQIEWVDVLHIALYNLRKHQHQKYHHLLNDIWPFILEQRHQLPICEKWRTLPETALMERLKQTLKDYSDRFVCGREFKRAPAFYALRHSGPPHIPKVFLEPHEELSDELLEKRFKLMLMPEEPDEGANELPKRVPKDVYEFNTDEDDPVETSEDEIPIKQIIEKAKKQAAQKADKHDELPLKPDLADDNANDGDPGKLPAPIPPLLDANSSRKRKAFRLSKRYDNSRNHCDLSSDENSSSSRGTSSLDLIIPPPVNFLGRNNPFLMATPKKASQGRSISVGTGVGVNGIINSIFKLKGTSKEQPRMVRTIKRRLSAKDITIGPNQEVRRRRTRRLTTAIEVISTTTINPIPSHYLPIYAKDLQPPAPPMGKPTHGRLLRQRPQKQSPSQSRRNSTSSTATSSSSNGIGAPGHSMLDLKQSVNKYFGGAMNRIDAGEPFAIRAKRRMGNGQVQYLVEWGGDTATTAIGLLGN
As for B1, the MAPPIT interaction score is 0.709 with E(z) (MAPPIT configuration: N-C) and 3.05 (active) in the experiment with E(z) (MAPPIT configuration: N-N).

B2: Snapin (protein)
chain: MDSDSTVTSLEENTENFCTNPTRDILAEGITNLFKPTIERLDERVASTIQLQAELRGQLDALAAQLRDIEKAQSQIPEFADKVKELLNVKHKVTVISNVLVTSQERLTGLHKLIEKEQRRRQALLDSALSTNIS
Regarding B2, the MAPPIT interaction score in the experiment with Dysb (MAPPIT configuration: N-C) is -2.54; with Dysb (MAPPIT configuration: N-N) it was 0.529.

B3: RFeSP (protein)
chain: MMNAVSRAYVRGGAQVLSTGLKASGVAVNSMANRQAHTDLQVPDFSAYRRESVKDSRRRNDTAEERKAFSYLMVGAGAVGGAYAAKGLVNTFIGSMSASAEVLAMAKIEIKLSDIPEGKSVTFKWRGKPLFIRHRTAAEIETERNVPTSTLRDPEADDQRVIKPEWLVVIGVCTHLGCVPIANAGDWGGYYCPCHGSHYDASGRIRKGPAPLNLEVPTHEFPNEGLLVVG
As to B3, the MAPPIT interaction score in the experiment with E(spl)m4-BFM was 0.917.

B4: Rel (protein)
chain: MNMNQYYDLDNGKNVMFMNDASSTSGYSSSTSPNSTNRSFSPAHSPKTMELQTDFANLNLPGGNSPHQPPMANSPYQNQLLNNGGICQLGATNLINSTGVSFGVANVTSFGNMYMDHQYFVPAPATVPPSQNFGYHQNGLASDGDIKHVPQLRIVEQPVEKFRFRYKSEMHGTHGSLNGANSKRTPKTFPEVTLCNYDGPAVIRCSLFQTNLDSPHSHQLVVRKDDRDVCDPHDLHVSKERGYVAQFINMGIIHTAKKYIFEELCKKKQDRLVFQMNRRELSHKQLQELHQETEREAKDMNLNQVRLCFEAFKIEDNGAWVPLAPPVYSNAINNRKSAQTGELRIVRLSKPTGGVMGNDELILLVEKVSKKNIKVRFFEEDEDGETVWEAYAKFRESDVHHQYAIVCQTPPYKDKDVDREVNVYIELIRPSDDERSFPALPFRYKPRSVIVSRKRRRTGSSANSSSSGTESSNNSLDLPKTLGLAQPPNGLPNLSQHDQTISEEFGREKHLNEFIASEDFRKLIEHNSSDLEKICQLDMGELQHDGHNRAEVPSHRNRTIKCLDDLFEIYKQDRISPIKISHHKVEKWFIEHALNNYNRDTLLHEVISHKKDKLKLAIQTIQVMNYFNLKDVVNSTLNADGDSALHVACQQDRAHYIRPLLGMGCNPNLKNNAGNTPLHVAVKEEHLSCVESFLNGVPTVQLDLSLTNDDGLTPLHMAIRQNKYDVAKKLISYDRTSISVANTMDGNNALHMAVLEQSVELLVLILDAQNENLTDILQAQNAAGHTPLELAERKANDRVVQLLKNVYPEKGELAMTWIPCKVKEEIDSSSDESSDAGQLEIKSEEMDIETKDEDSVELDLSSGPRRQKDESSRDTEMDNNKLQLLLKNKFIYDRLCSLLNQPLGHGSDPQDRKWMQLARQTHLKQFAFIWLGAEDLLDHVKRKGASVEFSTFARALQAVDPQAYALLVNPT
With B4, the figures for the MAPPIT interaction score with Dif (MAPPIT configuration: N-C) and with Dif (MAPPIT configuration: N-N) were 3.09 and 1.57, respectively.

B5: BomBc1 (protein)
chain: MKCLILSFAIFVVLASQATAGNVIIGGVCQDCSPPVAENVVVGGQSYRTGRPGQGTVYINSPGAYLGALDGPIRRTGAGGGGGGGAQYPDGYSGRLPGGTYLHNKDCVGCSISGGGD
Regarding B5, the MAPPIT interaction score with Dpm3 is 0.481.

B6: Obp84a (protein)
chain: MYSALVRACAVIAFLILSPNCARALQDHAKDNGDIFIINYDSFDGDVDDISTTTSAPREADYVDFDEVNRNCNASFITSMTNVLQFNNTGDLPDDKDKVTSMCYFHCFFEKSGLMTDYKLNTDLVRKYVWPATGDSVEACEAEGKDETNACMRGYAIVKCVFTRALTDARNKPTV
With B6, the MAPPIT interaction score with Drat is 0.229.

B7: lok (protein)
chain: MARDTQGTQGTQSQASNIWTQVESQPMEKIVWGRLYGKNIKIKSLGTSSKYRIIYTHSSFSVDLNNDEFTAGRGEANDLILTLNDLPEKILTRISKVHFIIKRANCELTNPVYIQDLSRNGTFVNNEKIGTNRMRILKNDDVISLSHPTYKAFVFKDLSPNESIGLPEEINKTYYVNRKLGSGAYGLVRLVYDTRTCQQFAMKIVKKNMLSGARPSTNFSDPDRVLNEAKIMKNLSHPCVVRMHDIVDKPDSVYMVLEFMRGGDLLNRIISNKLLSEDISKLYFYQMCHAVKYLHDRGITHRDLKPDNVLLETNDEETLLKVSDFGLSKFVQKDSVMRTLCGTPLYVAPEVLITGGREAYTKKVDIWSLGVVLFTCLSGTLPFSDEYGTPAAQQIKKGRFAYGHPSWKSVSQRAKLLINQMLIVDPERRPSIDDVLQSSWLRDAPMLQKAKRLMKLDGMEIEEENFLEPPTKRSRR
In the case of B7, the MAPPIT interaction score in the experiment with Doa is 0.00241.

B8: Mlf (protein)
chain: MSLFGALMGDFDDDLGLMNNHMNHTMNAMNMQMRSMNRLMNSFMPDPFMQVSPFDQGFQQNALMERPQMPAMPAMGLFGMPMMPNFNRLLNADIGGNSGASFCQSTVMTMSSGPDGRPQIYQASTSTKTGPGGVRETRRTVQDSRTGVKKMAIGHHIGERAHIIEKEQDMRSGQLEERQEFINLEEGEAEQFDREFTSRASRGAVQSRHHAGGMQAIMPARPAAHTSTLTIEPVEDDDDDDDDCVIQEQQPVRSSAGRHYSSAPTAPQNSGNIATAAAPTPTSSPTTYDTSNGNNNNYVSSRRSYLRNGHGHSLATPRRPLRTPPSSPLATVSTSPSIHPHPYAANPRRQQRAVKHFHTEDEAASSYKAVKRGKKK
Regarding B8, in the experiment with DnaJ-1, the MAPPIT interaction score was -0.321.

B9: pho (protein)
chain: MAYERFGIILQSEQYDEDIGNTKVNQKMNEGNHYDLHRKNAFDRIIHSESKKGDNVINYNIHENDKIKAADNIFSSKLKMNPNMSYEMNINCFKNIGYGENQETSKVLTNSLSNNDINTEESGVVDKNSPFLTLGTTILNSNGKSRRWEQKLVHIKTMEGEFSVTMWASGISDDEYSGSDQIVGASDLLKGKEEFGIDGFTSQQNKEYQKMESKFTNAQTLEMPHPISSVQIMDHLIKERGNLSQENNISERILSKTTLSFEEPILLPDSSSIELVNETAAMTINNHRTLSNHTGNTGDLHALPSSVPFRIGLHEGQVNDCLSTISQSTHQDNTDSTGCGEMNLSEVTVSYTNDKKIACPHKGCNKHFRDSSAMRKHLHTHGPRVHVCAECGKAFVESSKLKRHQLVHTGEKPFQCTFEGCGKRFSLDFNLRTHVRIHTGDRPFVCPFDACNKKFAQSTNLKSHILTHAKAKRNTSISGKSGCSNAESNSQSEDTSANYVKVELQDSVTENHVPFVVYAD
B9: the MAPPIT interaction score with E(z) (MAPPIT configuration: N-C) was 0.498; in the experiment with E(z) (MAPPIT configuration: N-N), 0.583.

B10: MED19 (protein)
chain: MMSNYGNMMDSPKSSPHGGGRSPVVARQDSSGTLKTTISLGKTPTIIHTGPFYSMKEPPAKAELTGDKDLMTEYGLHHTLTKFKEKKFKESLASFLQNIPGINDLITHPVENSTLRSVIEKPPIGGKELLPLTPVQLAGFRLHPGPLPEQYRTTYVTPARKHKNKHKKQKHKDGVTTGQESTLLDSAGLETYEKKHKKQKRHEDDKERKKRKKEKKRKKKNQSPEPGVGLLPGGASLGGAAGVMGATSLGSLGGGPGGPGLSSLSASMGPGVVGNMNSFSSSMQMQQQQQMPMQQQQMSSGGLLGSVLGTSGGPGGGGGGGGGGGGGVGGSLLMSQF
On to B10, for which the MAPPIT interaction score with Doc1 is -0.0798.

B11: Os-C (protein)
chain: MGFHMGRQLLLSGFLLVMLQMVTQTQARPQDVITVAGEETEVVIKREGDDDGDDDDSSSEETVEDSEESRRRRREVNTDNTPSARAVIPGEQVVPILLEAILPSVDAAGDRFARSVQFLKNLTPGSELFAVEKNE
Consider B11, for which the values for the MAPPIT interaction score in the experiment with Dpit47 (MAPPIT configuration: N-C), with Dpit47 (MAPPIT configuration: N-N) and with Vps51 were 1.62, 0.00721 and -0.071, respectively.

B12: bsk (protein)
chain: MTTAQHQHYTVEVGDTNFTIHSRYINLRPIGSGAQGIVCAAYDTITQQNVAIKKLSRPFQNVTHAKRAYREFKLMKLVNHKNIIGLLNAFTPQRNLEEFQDVYLVMELMDANLCQVIQMDLDHDRMSYLLYQMLCGIKHLHSAGIIHRDLKPSNIVVKADCTLKILDFGLARTAGTTFMMTPYVVTRYYRAPEVILGMGYTENVDIWSVGCIMGEMIRGGVLFPGTDHIDQWNKIIEQLGTPSPSFMQRLQPTVRNYVENRPRYTGYSFDRLFPDGLFPNDNNQNSRRKASDARNLLSKMLVIDPEQRISVDEALKHEYINVWYDAEEVDAPAPEPYDHSVDEREHTVEQWKELIYEEVMDYEAHNTNNRTR
As to B12, the figures for the MAPPIT interaction score with Dhod and with cindr were 1.59 and 0.0365, respectively.

B13: Mtap (protein)
chain: MITIKCKDTNLDPLPVKIGIIGGSGLDDPDILEQRQERVVETPYGEPSDALIEGEINGVQCVLLARHGRKHDIMPSNVNYRANIWALRDVGCTHLIVSTACGSLREEIKPGNLVVPHDFIDRTTKRLQTFYDGKAQSPRGVCHLPMFPAFSERTRNILLQAAKELEIPAHDKATIVTIEGPRFSSRSESHMFRQWGGDLINMTTCPEVVLAKEAGLLYGSVAIATDYDCWRMGCEGVNVQDVLRTFAENVIKVKKILVNAVGRIAKEDWSEDILNAKQCVCNNTMSGAM
On to B13, for which the MAPPIT interaction score is 0.638 with Dlc90F and 5.81 (active) with Mtap.

Source of the values: the supplement of paper PMC10105736.
